TDP1 cell CPT – DT40-hTDP1 cell growth loss with CPT; actives 12% (n = 420,000); chicken DT40 Tdp1-/-;hTDP1 cells + 20 nM CPT, ATP luminescence, 48 h; AID 686979; Potency, µM (doses to about 46.2 µM), without a hit: at the highest dose activity change, negative = growth inhibition, usual class: inhibitors; note: potency is the fitted concentration of half-maximal effect; nearly all actives have a fitted effect of over 55% in size
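Chicken DT40 Tdp1-/- cells stably complemented with human TDP1 were seeded at 400 cells/well in medium containing 20 nM camptothecin, exposed to pin-transferred compounds, and grown at 37 °C for at least 48 hr. Viability was read as ATP luminescence.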
uPA surface inh – cell surface uPA generation inhibition | cell surface uPA generation assay, qHTS | Potency, µM (top dose mostly 38.3 µM), for the others: top-dose activity change, negative = inhibition, usual class: inhibitors | actives 0.31% (n = 330,000); active = well fitted inhibition curve with a large enough effect; inconclusive = small, poorly fitted or top-dose-only effect; inactive = no such curve, though single readings can be large or run the other way; tested in mouse RAW 264.7 cells; note: potency is the fitted concentration of half-maximal effect; nearly all actives have a fitted effect of over 55% in size
HT1080-NT tox – kills 2HG-producing HT-1080-NT fibrosarcoma cells; HT-1080-NT fibrosarcoma viability, CellTiter-Glo ATP luminescence, 48 h; Potency, µM (doses to about 46.1 µM), for inactives: at the top dose activity, negative = less viability, actives largely listed as cytotoxic; actives 1.6% (n = 360,000); AID 686970;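 note: NT is the 2HG producing partner of a matched IDH1 knockdown line; potency is the fitted concentration of half-maximal effect; 0% = DMSO-treated cells and -100% = media-only wells without cells; nearly all actives have a fitted effect of over 55% in size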
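Viability by CellTiter-Glo luminescence after 48 h compound exposure at 37C of HT-1080-NT cells (750/well, RPMI, 5% FBS). % activity scaled between DMSO wells and medium-only wells, then curve-fitted and categorized by curve class.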
HT1080 IDH1KD tx – kills HT-1080 cells with IDH1 knockdown. actives 2% (n = 360,000). Potency, µM (doses to about 46.1 µM), for inactives: at the top dose activity, negative = toxicity, most hits filed as cytotoxic. HT-1080 IDH1 knockdown viability, ATP luminescence, 48 h;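 note: potency is the fitted concentration of half-maximal effect; 0% = DMSO wells and -100% = cell-free medium wells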
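Cytotoxicity counter-line: IDH1KD HT-1080, 48 h, CellTiter-Glo. Curves classed by r2, magnitude and activity.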
IL1B secr inh – blocks inflammasome-driven IL-1 beta release; THP-1 LPS/ATP IL-1B secretion, AlphaLISA, 16 h; active compounds read low; actives 4.7% (n = 360,000); activity change, % at 57.5 µM; AID 743279; in the data active = activity change below about -50%; inconclusive = mostly about -30% to -49%
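THP-1 cells pretreated 1 hr with compounds (up to 57.5 uM final), then stimulated with LPS (250 ng/mL final) plus ATP (1.25 mM final); secreted IL-1B measured by AlphaLISA after 16 hr, decreased signal indicating inhibition.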
TDP1 cell noCPT – qHTS for Inhibitors of human tyrosyl-DNA phosphodiesterase 1 (TDP1): qHTS in cells in absence of CPT | AID 686978, 2013 | DT40 Tdp1-/- hTDP1 cells, no CPT, ATP luminescence, 48 h | Potency, µM (titrated, usually from 46.2 µM), for the others: at the top dose activity change, negative = growth inhibition, usual class: inhibitors | actives 15% (n = 420,000); note: potency is the fitted concentration of half-maximal effect; nearly all actives have a fitted effect of over 55% in size
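Growth of hTDP1-complemented DT40 Tdp1-knockout cells is measured by ATP luminescence after at least 48 hr compound exposure at 37 °C, with DMSO substituting for the 20 nM CPT used in the parallel screen.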
Active calls of the source: *; ? = inconclusive; / = no result shown. Compounds with a hit are over-represented: about 19% of the library has one in this group of screens. Unless noted, calls come from the whole dose curve; as a rule, active = well fitted curve in the direction sought with a large enough effect; inconclusive = small, poorly fitted or top-dose-only effect, or another doubt; inactive = no such curve, though single readings can be large; an effect the other way counts as inactive or inconclusive. Unless noted, % is set by controls: 0 for no effect and ±100 for the full control effect.

SMILES	TDP1 cell CPT	uPA surface inh	HT1080-NT tox	HT1080 IDH1KD tx	IL1B secr inh	TDP1 cell noCPT
COC(=O)c1ccc(N2CCN(C)CC2)c(NC(=O)COc2ccccc2Cl)c1	20.6µM*	-2.0%	-0.2%	-3.6%	-11.1	23.1µM*
COc1ccc(N2CCN(CCCNC(=O)CCC(=O)N3CCOc4ccc(Cl)cc43)CC2)cc1	?	1.1%	?	?	-10.7	?
CC1(C(=O)Nc2ccccc2Cc2ccccc2)CCN1Cc1ccccc1Cl (stereo not drawn)	?	/	?	?	-3.0	23.1µM*
Cc1c(C(=O)Nc2ccncc2)sc2nc(-c3ccc(F)cc3)cn12	7.31µM*	?	?	?	11.3	5.17µM*
COc1cc(CN2CCC(Oc3cc(C(=O)NC4CC4)ccc3OC)CC2)cc(OC)c1	?	-2.5%	0.0%	-13.5%	-18.6	18.8%
COc1cc(CC(=O)OCc2cccc([N+](=O)[O-])c2)cc(OC)c1OC	0.1%	1.4%	1.6%	-15.2%	10.7	?
CC(=O)c1c(N2CCN(c3cccc(Cl)c3)CC2)nc(=S)n(-c2ccccc2)c1C	?	2.0%	-5.2%	-28.7%	-102.4*	?
O=C(C[n+]1cc(Br)cc2ccccc21)c1ccc(Cl)cc1	?	0.3%	-29.2%	?	-8.7	18.4µM*
O=C1CN2CCC1C/C2=C\c1ccnc2c(Cl)cccc12 (stereo not drawn)	?	0.5%	5.8%	4.1%	9.5	?
CNC(=O)c1c(NC(=O)c2ccco2)sc2c1CCCC2	-25.8%	-1.6%	1.3%	-1.5%	-81.1*	-27.7%
Oc1cccc(/C=N/N(Cc2ccccc2)c2ccccc2)c1	-25.3%	4.3%	?	18.4µM*	-55.2*	?
COc1ccc(C2N(c3ccccc3)CCN2c2ccccc2)cc1O	5.3%	-2.1%	3.0%	11.3%	-13.9	-24.7%
O=C(COc1ccc2c(c1)OCO2)Nc1cccc(F)c1	3.3%	-0.3%	-5.2%	7.7%	-1.9	-14.7%
Cc1cc(C)cc(S(=O)(=O)c2cnc3ccccc3n2)c1	?	-14.1%	-16.0%	?	-99.1*	?
COc1cccc(C2c3[nH]c4ccccc4c3C[C@H]3C(=O)N(CCCOC(C)C)CC(=O)N23)c1 (stereo partly drawn)	8.1%	8.0%	16.2%	9.3%	6.7	15.4%
Cc1ccc(C)c(N2CCN(C(=O)CCC(=O)N3CCOc4ccc(Cl)cc43)CC2)c1	14.6µM*	-15.2%	?	?	-13.9	25.9µM*
COCCNc1nc(NCc2cccc(OC)c2)c2sc(-c3ccccc3)cc2n1	18.4µM*	/	?	?	-112.0*	13µM*
COc1ccc(C(=O)Nc2cc(-c3nn4c(C)nnc4s3)ccc2C)cc1	-25.4%	-2.1%	-14.3%	-7.7%	21.3	-16.7%
Cc1ccc(S(=O)(=O)N2CCN(C(=O)COC(=O)c3ccc(Cl)c(S(N)(=O)=O)c3)CC2)c(C)c1	10.4%	-10.8%	7.4%	6.9%	-9.7	-11.0%
COc1cc(/C=N/Nc2nn3cnnc3c3ccccc23)ccc1O	7.31µM*	?	?	5.62µM*	-1.1	?
CCn1c(C)c(C(C)=O)c(N2CCN(c3cccc(Cl)c3)CC2)nc1=S	?	0.0%	-0.4%	-5.4%	-5.3	?
COc1cccc(-c2nnc(SCC(=O)N3CC(C)CC(C)C3)o2)c1 (stereo not drawn)	?	-4.9%	1.9%	-1.0%	-29.5	20.6µM*
CC(C)(C)c1ccc(SCCc2ccccn2)cc1	3.6%	6.4%	-9.4%	-16.2%	-12.1	-9.3%
